Source: the supplement of paper PMC12645437, “Orthogonal IMiD-Degron Pairs Induce Selective Protein Degradation in Cells” (ACS Chemical Biology, 2025)
The full ranking holds about 8,300 sequences; the median of “log2 fold change of degron read counts, EGFP-low vs EGFP+ sorted cells (limma voom), compound-induced degradation” is about -1.1, and the highest 2% start at about 3.2. What follows is part of a selection rich in the highest values, with near analogues and random picks from the rest.

T1: CRBN, Q96SW2
T1 chain: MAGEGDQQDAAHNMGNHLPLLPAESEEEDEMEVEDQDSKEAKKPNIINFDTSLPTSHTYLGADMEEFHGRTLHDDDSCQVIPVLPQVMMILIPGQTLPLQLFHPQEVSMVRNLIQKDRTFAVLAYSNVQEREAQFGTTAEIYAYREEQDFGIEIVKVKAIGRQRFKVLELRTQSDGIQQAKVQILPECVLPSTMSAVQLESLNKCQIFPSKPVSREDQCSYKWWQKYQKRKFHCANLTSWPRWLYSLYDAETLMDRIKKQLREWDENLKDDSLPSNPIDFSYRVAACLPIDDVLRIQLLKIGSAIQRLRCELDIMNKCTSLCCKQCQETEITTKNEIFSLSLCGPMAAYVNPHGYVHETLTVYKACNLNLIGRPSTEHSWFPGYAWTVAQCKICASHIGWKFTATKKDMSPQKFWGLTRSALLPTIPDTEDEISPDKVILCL


Target: T1, CRBN, Q96SW2
Experiment: log2 fold change of degron read counts, EGFP-low vs EGFP+ sorted cells (limma voom), compound-induced degradation; higher = more compound-induced degradation of the degron-EGFP fusion; degrons are variants of IKZF1/3 zinc finger 2; compound dose not given here
Settings: Jurkat, 18 h
[1] = compound: compound 19 (5-tert-butyl-thalidomide)
[2] = compound: compound 22 (5-morpholino-thalidomide)
[3] = compound: compound 33 (diphenyl IMiD analogue)
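Further: pooled lentiviral library of zinc finger degron-EGFP fusions in mCherry-positive Jurkat cells, FACS-sorted after compound exposure, with degron abundance counted by next-generation sequencing.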

Sequence | log2 fold change of degron read counts [1] | log2 fold change of degron read counts [2] | log2 fold change of degron read counts [3] | log2 fold change of degron read counts (compound: thalidomide)
LYCNQCGFFCTQKGNLLRHIKL [46L_47Y_49N_50Q_52G_53F_54F_55C_67L_, Q9UKT9] | -0.205 | -0.821 | -0.706 | -0.795
FFCDICGAGFTQKGNLLRHIKL [46F_47F_49D_50I_52G_53A_54G_55F_67L_, Q9UKT9] | 2.9 | 1.78 | 0.35 | -0.766
FQCNQCGHIFTQKGNLLRHIKL [46F_47Q_49N_50Q_52G_53H_54I_55F_67L_, Q9UKT9] | -2.78 | -2.92 | -2.91 | -2.7
FICNQCGAAFTQKGNLLRHIKL [46F_47I_49N_50Q_52G_53A_54A_55F_67L_, Q9UKT9] | -2.19 | -0.99 | -0.297 | -0.649
LCCEICGFNCTQKGNLLRHIKL [46L_47C_49E_50I_52G_53F_54N_55C_67L_, Q9UKT9] | -0.957 | -1.02 | 0.0485 | 0.0948
FECPICGAKFTQKGNLLRHIKL [46F_47E_49P_50I_52G_53A_54K_55F_67L_, Q9UKT9] | 0.543 | -0.648 | 0.0161 | 3
FSCNICGAEFTQKGNLLRHIKL [46F_47S_49N_50I_52G_53A_54E_55F_67L_, Q9UKT9] | -0.854 | 0.252 | 0.443 | 0.069
FVCEICGAPFTQKGNLLRHIKL [46F_47V_49E_50I_52G_53A_54P_55F_67L_, Q9UKT9] | 3.26 | 3.62 | 2.49 | 3.65
FYCEICGADFTQKGNLLRHIKL [46F_47Y_49E_50I_52G_53A_54D_55F_67L_, Q9UKT9] | 1.04 | 1.57 | 0.298 | -1.13
FMCEICGHPFTQKGNLLRHIKL [46F_47M_49E_50I_52G_53H_54P_55F_67L_, Q9UKT9] | -1.77 | -1.41 | 0.426 | -0.396
FFCEICGHPFTQKGNLLRHIKL [46F_47F_49E_50I_52G_53H_54P_55F_67L_, Q9UKT9] | 0.211 | -0.726 | -0.864 | -1.23
FYCEQCGAPFTQKGNLLRHIKL [46F_47Y_49E_50Q_52G_53A_54P_55F_67L_, Q9UKT9] | 1.97 | 1.06 | 0.568 | -1.07
FVCEICGADFTQKGNLLRHIKL [46F_47V_49E_50I_52G_53A_54D_55F_67L_, Q9UKT9] | -1.49 | -0.553 | -0.517 | 0.943
FFCEICGAPFTQKGNLLRHIKL [46F_47F_49E_50I_52G_53A_54P_55F_67L_, Q9UKT9] | 3.4 | 3.34 | 2.28 | 1.95
FFCEICGADFTQKGNLLRHIKL [46F_47F_49E_50I_52G_53A_54D_55F_67L_, Q9UKT9] | 0.436 | 1.48 | -0.411 | -0.679
FMCEICGADFTQKGNLLRHIKL [46F_47M_49E_50I_52G_53A_54D_55F_67L_, Q9UKT9] | -1.98 | -1.6 | 1.99 | -0.153
FYCEICGAPFTQKGNLLRHIKL [46F_47Y_49E_50I_52G_53A_54P_55F_67L_, Q9UKT9] | 3.86 | 3.74 | 3.06 | 2.44
FMCEICGAPFTQKGNLLRHIKL [46F_47M_49E_50I_52G_53A_54P_55F_67L_, Q9UKT9] | 3.59 | 3.43 | 3.13 | 2.94
FVCEICGAMFTQKGNLLRHIKL [46F_47V_49E_50I_52G_53A_54M_55F_67L_, Q9UKT9] | 0.202 | 0.968 | 1.67 | 2.16
FQCPQCGAMFTQKGNLLRHIKL [46F_47Q_49P_50Q_52G_53A_54M_55F_67L_, Q9UKT9] | -1.88 | -0.122 | 0.828 | 2.53
LCCNQCGFMCTQKGNLLRHIKL [46L_47C_49N_50Q_52G_53F_54M_55C_67L_, Q9UKT9] | -1.73 | -2.27 | -1.57 | -1.43
FVCDVCGAVFTQKGNLLRHIKL [46F_47V_49D_50V_52G_53A_54V_55F_67L_, Q9UKT9] | -2.2 | -1.22 | 0.29 | -0.895
FQCNQCGAYFTQKGNLLRHIKL [46F_47Q_49N_50Q_52G_53A_54Y_55F_67L_, Q9UKT9] | -2.89 | -2.26 | -1.84 | -0.227
FTCPQCGAQFTQKGNLLRHIKL [46F_47T_49P_50Q_52G_53A_54Q_55F_67L_, Q9UKT9] | -2.03 | 0.309 | 1.83 | 1.07
LECPICGFGCTQKGNLLRHIKL [46L_47E_49P_50I_52G_53F_54G_55C_67L_, Q9UKT9] | 0.698 | -0.66 | 1.1 | 2.27
FNCNQCGHVFTQKGNLLRHIKL [46F_47N_49N_50Q_52G_53H_54V_55F_67L_, Q9UKT9] | -2.33 | -2.54 | -2.77 | -2.34
FECPICGHPFTQKGNLLRHIKL [46F_47E_49P_50I_52G_53H_54P_55F_67L_, Q9UKT9] | -2.51 | -2.54 | -0.989 | -0.173
FFCPICGHGFTQKGNLLRHIKL [46F_47F_49P_50I_52G_53H_54G_55F_67L_, Q9UKT9] | -1.02 | -1.29 | -0.968 | -1.48
